EPAC1 ag val: validation of human EPAC1 agonists; O95398; EPAC1 Rap1b BODIPY-GDP exchange, fluorescence; Potency, µM, for inactives: max response, positive = active, hits mostly activators; 16,000 compounds, 1% hits; AID 1645883; also: nearly all actives have a fitted effect of over 70% in size
Target sequence (O95398 whole entry, looked up): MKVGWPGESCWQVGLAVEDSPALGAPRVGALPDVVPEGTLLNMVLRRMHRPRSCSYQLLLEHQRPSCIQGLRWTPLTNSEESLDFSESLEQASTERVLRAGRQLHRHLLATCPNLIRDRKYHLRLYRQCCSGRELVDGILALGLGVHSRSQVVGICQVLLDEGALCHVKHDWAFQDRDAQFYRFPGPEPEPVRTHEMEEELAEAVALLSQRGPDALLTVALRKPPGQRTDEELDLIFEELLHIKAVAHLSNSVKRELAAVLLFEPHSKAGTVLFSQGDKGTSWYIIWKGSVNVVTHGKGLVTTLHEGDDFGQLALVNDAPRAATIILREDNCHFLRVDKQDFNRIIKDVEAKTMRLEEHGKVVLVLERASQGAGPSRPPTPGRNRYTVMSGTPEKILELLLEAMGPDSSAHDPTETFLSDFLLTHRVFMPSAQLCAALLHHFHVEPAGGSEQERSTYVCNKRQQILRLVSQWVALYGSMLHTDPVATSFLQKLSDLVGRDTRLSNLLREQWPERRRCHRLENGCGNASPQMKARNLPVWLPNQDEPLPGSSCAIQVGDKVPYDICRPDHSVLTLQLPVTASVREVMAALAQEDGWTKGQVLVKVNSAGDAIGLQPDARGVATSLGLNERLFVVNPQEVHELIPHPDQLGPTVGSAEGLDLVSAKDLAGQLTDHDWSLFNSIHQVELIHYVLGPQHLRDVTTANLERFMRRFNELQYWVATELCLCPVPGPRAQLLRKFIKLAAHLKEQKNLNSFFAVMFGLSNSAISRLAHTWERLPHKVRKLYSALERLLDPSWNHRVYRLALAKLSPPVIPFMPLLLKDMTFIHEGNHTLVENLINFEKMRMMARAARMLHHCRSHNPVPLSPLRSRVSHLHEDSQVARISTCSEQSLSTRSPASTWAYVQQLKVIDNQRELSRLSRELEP
EPAC2 ant val: validation of human EPAC2 antagonists. EPAC2 Rap1B BODIPY-GDP exchange, fluorescence. 16,000 compounds, 1.7% hits. Potency, µM (top dose mostly 112 µM), inactives show at the top dose activity, negative = inhibition, most hits filed as inhibitors. Q8WZA2;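 also: 100% = activation by cAMP agonist control; nearly all actives have a fitted effect of over 40% in size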
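Fluorescent exchange read-out: 100 nM EPAC2 with 250 nM RAP1B–BODIPY-GDP and 50 uM GDP; BODIPY-GDP release lowers fluorescence. Read at 480/540 nm every 5 min for 30 min at room temperature; normalized to 6.5 mM cAMP.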
Numbers without * were called inactive; i = inactive; u = inconclusive; ! = not confirmed by another sample; [ ] = another dose, or the depositor's remark. An excerpt weighted towards active compounds, which were near 2.9% of everything screened. Calls follow the shape of the dose curve; as a rule, active = well fitted curve in the direction sought with a large enough effect; inconclusive = small, poorly fitted or top-dose-only effect, or another doubt; inactive = no such curve, though single readings can be large; an effect the other way counts as inactive or inconclusive. Unless noted, % is scaled to controls: 0 for no effect and ±100 for the full control effect; potency is read from the fitted curve at half-maximal effect.

SMILES | EPAC1 ag val | EPAC2 ant val
COCCn1c(=O)c(CCc2ccccc2)nc2cnc(Nc3ccccc3)nc21 | -21.2% | -11.8%
COc1ccc(C(=O)CC(=O)c2ccc(C(C)(C)C)cc2)cc1 | -40.2% | 2.9%
COCC(C)NCc1cc2ccc(OC)cc2nc1N1CCN(c2ccc(F)cc2)CC1 (stereo unspecified) | 9.9% | -13.0%
CCN(CC)C(=O)c1cc(S(=O)(=O)Cc2ccccc2)c(N2CCC(c3ccccc3)CC2)cc1N(CC)CCN(C)C | -38.2% | -14.6%
COc1ccc(CN2CCCC(c3nc(-c4ccncc4)ncc3-c3ccccc3C)C2)c(OC)c1 (stereo unspecified) | 15.5% | u
CCC(=O)O[C@@H]1CC(=O)O[C@H](C)C/C=C/C=C/[C@H](O)[C@H](C)C[C@H](CC=O)[C@H](O[C@@H]2O[C@H](C)[C@@H](O[C@H]3C[C@@](C)(O)[C@@H](OC(=O)CC)[C@H](C)O3)[C@H](N(C)C)[C@H]2O)[C@H]1OC | -12.5% | -10.6%[56.6 µM]
COc1cc(O)c(C(=O)/C=C/c2ccc(OC)c(O)c2)c(OC)c1 | 100µM* | -26.6%
COc1ccc(C(=O)N2CCCC(c3nc(SCc4ccccn4)ncc3C)C2)cc1F (stereo unspecified) | -17.0% | u
COCCn1c(=O)c(-c2cn(C)c3ccccc23)nc2cnc(N3CCOCC3)nc21 | -20.0% | -10.3%
O=S(=O)(N(Cc1ccccc1)[C@@H](CO)Cc1ccccc1)N(Cc1ccccc1)[C@@H](CO)Cc1ccccc1 | -5.2% | -1.8%
O=c1cnc2cnc(Oc3cccc(Cl)c3)nc2n1Cc1ccc(F)cc1 | 8.1% | 10µM*
CCCCC[C@H](O)CC[C@H]1[C@H](O)CC(=O)[C@@H]1CCCCCCC(=O)O | -13.6% | -18.3%[11.4 µM]
CCOc1ccccc1CN1CCCC(c2nc(C)ncc2-c2ccc(F)cc2)C1 (stereo unspecified) | -9.2% | -8.4%
O=c1c(-c2cccs2)nc2cnc(N3CCOCC3)nc2n1CCc1ccccc1 | 100µM* | 7.2%
O=C(c1ccco1)N1CCC2(CC1)CN(c1cccc(-c3ccccc3)c1)C2 | 100µM* | u
Nc1ncnc2c1nc(Cl)n2C1OC(CO)C(O)C1O (stereo unspecified) | 17.9% | -4.4%
CCOC(=O)C1=C(C)NC(C)=C(C(=O)OC)C1c1cccc(Cl)c1Cl (stereo unspecified) | 56.2µM*! | u
OC[C@H]1OC([S-])[C@H](O)[C@@H](O)[C@@H]1O.[Au+] (stereo partly specified) | 6.2% | -27.6%
COc1ccc2[nH]c(-c3ccccc3)c(CCNC(C)=O)c2c1 | -2.6% | u
Cc1onc(-c2ccccc2)c1C(=O)NCCN1Cc2ccccc2OC(c2ccsc2)C1 (stereo unspecified) | -12.8% | -21.6%
CCCCC/C=C\CCC(=O)N[C@H]1[C@H](Oc2c3cc4cc2Oc2ccc(cc2Cl)[C@@H](O[C@@H]2O[C@H](CO)[C@@H](O)[C@H](O)[C@H]2NC(C)=O)[C@@H]2NC(=O)[C@H](NC(=O)[C@@H]4NC(=O)[C@H]4NC(=O)[C@@H](Cc5ccc(c(Cl)c5)O3)NC(=O)[C@H](N)c3ccc(O)c(c3)Oc3cc(O)cc4c3)c3ccc(O)c(c3)-c3c(O[C@H]4O[C@H](CO)[C@@H](O)[C@H](O)[C@@H]4O)cc(O)cc3[C@@H](C(=O)O)NC2=O)O[C@H](CO)[C@@H](O)[C@@H]1O | -122.2% | 35.2%
O=C(O)[C@H](O)c1ccccc1 | -7.2% | -11.6%
COc1ccc(CNC(=O)C[C@H]2C(=O)N(Cc3ccc(OC)cc3)C[C@@H]2Cc2ccccc2)cc1 | 2.1% | u
COCCn1c(=O)c(-c2ccc(OC)cc2)nc2cnc(Nc3cccc(OC)c3)nc21 | 112µM* | u
COc1ccc2c(=O)c(OC)c(-c3ccccc3)oc2c1 | -7.7% | 11.2µM*
SMILES | EPAC1 ag val | EPAC2 ant val
O=S(=O)(O)c1ccc2c(N=Nc3ccc(S(=O)(=O)O)c4ccccc34)c(O)c(S(=O)(=O)O)cc2c1 | -62.8% | 50.1µM*
COCc1ccc(C(=O)N2CCOc3ccc(CN4CCN(c5ccc(F)cc5)CC4)cc3C2)o1 | -11.7% | -8.2%
CCC(=O)OCC(=O)[C@@]1(OC(=O)CC)[C@H](C)C[C@H]2[C@@H]3CCC4=CC(=O)C=C[C@]4(C)[C@@]3(F)[C@@H](O)C[C@@]21C | 25.2% | u
COc1ccc(CNc2ccnc(-c3ccc4c(c3)OCO4)n2)c(OC)c1 | 15.4% | -23.9%
CCCC(=O)NCCc1c2n(c3ccc(OC)cc13)CCCc1ccccc1-2 | 4.6% | 14.1µM*
Cc1cnc(-n2ncc(C(=O)NCCc3cccnc3)c2C)nc1-c1cccs1 | -8.4% | u
NCCCC[C@H](NC(=O)[C@@H]1CCCN1C(=O)[C@@H]1CSSC[C@H](N)C(=O)N[C@@H](Cc2ccc(O)cc2)C(=O)N[C@@H](Cc2ccccc2)C(=O)N[C@@H](CCC(N)=O)C(=O)N[C@@H](CC(N)=O)C(=O)N1)C(=O)NCC(N)=O | -4.5% | -12.3%
CCCCC[C@H](O)/C=C/[C@H]1[C@H](O)CC(=O)[C@@H]1CCCCCCC(=O)O | -15.0% | 14.1µM*!
CCOC(=O)C[C@H]1c2ccccc2S(=O)(=O)N1Cc1cc(OC)c(OC)c(OC)c1 | 17.8% | 10.7%
COc1cccc(Cn2c(=O)c(-c3ccc(Cl)cc3)nc3cnc(N4CCNCC4)nc32)c1 | u | 50.1µM*
O=C(OCCOCCO)c1ccccc1Nc1cccc(C(F)(F)F)c1 | -7.8% | -19.8%[56.6 µM]
CO[C@H]1[C@H](NC(=O)c2ccco2)c2ccccc2C12CCN(Cc1cc(Cl)ccc1O)CC2 | 19.2% | -33.2%
COCCn1c(=O)c(CCc2ccccc2)nc2cnc(Nc3cccc(OC)c3)nc21 | 112µM* | -30.3%
COc1ncc2nc(-c3ccccc3)c(=O)n(Cc3cccs3)c2n1 | 112µM* | u
OCCN(CCO)c1ccc(/C=C/c2ccnc3ccccc23)cc1 | 26.9% | -22.0%
CO/N=C(\C(=O)N[C@@H]1C(=O)N2C(C(=O)O)=C(CSc3nc(C)c(CC(=O)O)s3)CS[C@H]12)c1csc(N)n1 | -8.4% | 17.9%
COC(=O)C1=C(C)NC(C)=C([N+](=O)[O-])[C@@H]1c1ccccc1C(F)(F)F | -14.2% | 39.8µM*
COc1cc(C)c(CN2CCOc3ccc(C(O)c4cccnc4)cc3C2)cc1C (stereo unspecified) | 5.8% | -22.5%
Cc1sc(N)c(C(=O)c2cccc(C(F)(F)F)c2)c1C | -43.6% | 56.2µM*
CSc1nc(C(=O)N2CCc3c(cnc(C)c3CNC(=O)c3ccc4c(c3)OCO4)C2)cs1 | 5.5% | -8.0%
CC(C)(C)C1(O)CCN2CC3c4ccccc4CCc4cccc(c43)C2C1 (stereo unspecified) | 9.1% | -10.9%
O=C(CN1Cc2ccccc2OC(c2ccsc2)C1)N1CCN(Cc2ccc3c(c2)OCO3)CC1 (stereo unspecified) | 8.3% | 56.2µM*
COc1cc(O)c2c(=O)cc(C)oc2c1CC=C(C)C | u | 31.6µM*
COc1ccc(C(=O)c2ccccc2)c(O)c1 | -20.8% | 39.8µM*!
O=C(c1ccco1)N1CCC2(CC1)CN(c1ccc(-c3ccccc3)cc1)C2 | u | -23.6%
SMILES | EPAC1 ag val | EPAC2 ant val
CC(=O)N1CCC2(CCCN(c3cccc(-c4ccccc4)c3)C2)CC1 | 100µM* | 44.7µM*
O=c1cc(-c2cc(O)c(O)c(O)c2)oc2cc(O)cc(O)c12 | -39.9% | u
O=C(NC(c1cccnc1)C(F)(F)F)c1cnn(-c2nccc(-c3cccs3)n2)c1C1CC1 (stereo unspecified) | 15.6% | -16.0%
CC(C)C(=O)OCC(=O)[C@@]12O[C@H](C3CCCCC3)O[C@@H]1C[C@H]1[C@@H]3CCC4=CC(=O)C=C[C@]4(C)[C@H]3[C@@H](O)C[C@@]12C | -16.0% | 3.5%
OCCN(CCO)c1nc(N2CCCCC2)c2nc(N(CCO)CCO)nc(N3CCCCC3)c2n1 | 35.5µM*! | u
CCC(C)(C)C(=O)O[C@@H]1C[C@@H](C)C=C2C=C[C@H](C)[C@H](CC[C@@H]3C[C@@H](O)CC(=O)O3)[C@H]21 | -42.9% | 50.1µM*
COCCN(C)C(=O)c1cnn(-c2ncc3c(n2)-c2ccccc2CC3)c1C | -13.4% | 3.5%
Cc1cc(-c2ccnc(-n3ncc(C(=O)NCC4COCCO4)c3C3CC3)n2)c(C)s1 (stereo unspecified) | 14.4% | -27.2%
Cc1c(C(=O)N2CC3CCC2C3)sc2ncnc(NCCc3c[nH]c4ccccc34)c12 (stereo unspecified) | 2.7% | -13.1%

Source: PubChem BioAssay
